Source: PubChem
FAS TE block: inhibitors of human fatty acid synthase thioesterase domain; AID 602261; inhibition, % at 15 µM; recombinant FAS-TE, OMFH fluorogenic substrate, fluorescence endpoint; 0.67% of 360,000 active; P49327;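 active means compounds whose normalised, plate-corrected inhibition of enzyme fluorescence in the single-dose primary screen is 50% or more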
GC-B act: GC-B (human) receptor activation; P20594; HEK293-GC-B cells, CNP EC30, cGMP TR-FRET; 0% at EC30 CNP, 100% saturating CNP; activation, % at 10 µM; 0.11% of 370,000 active;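 active means activation at 10 µM reaching about 35% in either raw or pattern-adjusted values, limit read from the data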
APOBEC3A inh: blocks human APOBEC3A ssDNA deamination | P31941 | inhibition, % at 20 µM | recombinant A3A, FAM/TAMRA ssDNA deamination fluorescence | 0.41% of 330,000 active;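 active means at least 40% inhibition at 20 µM here, with at most 30% in a related deaminase screen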
NPR1 activator: GC-A (human) enzyme activation. HEK293 GC-A cells, cGMP TR-FRET, EC30 ANP; 0% at EC30 ANP, 100% saturating ANP. 0.14% of 370,000 active. activation, % at 10 µM; in the data active means activation above about 40%
A3G deaminase: blocks human APOBEC3G single-stranded DNA deamination; Q9HC16; recombinant A3G, ssDNA deamination FAM/TAMRA fluorescence; inhibition, % at 20 µM; 0.28% of 330,000 active; AID 493012;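 active means inhibition of at least 40% at 20 µM, with no more than 30% in the related APOBEC3A deaminase screen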
FAS-TE inh conf: confirmation of human fatty acid synthase thioesterase inhibitors | inhibition, % at 15 µM | shares compounds with FAS TE block | 45% of 2,300 active | recombinant FAS-TE, OMFH fluorogenic substrate, fluorescence;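 active means compounds inhibiting the enzyme by at least 50% at 15 µM in any one of the replicates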
Hits are given with their value; i = inactive; nt = no result shown. Sampled rows, rich in hits. Any-hit rate of the full collection: about 1.4%.

SMILES | FAS TE block | GC-B act | APOBEC3A inh | NPR1 activator | A3G deaminase | FAS-TE inh conf
COc1ccc(Cl)cc1C(=O)NCCS(=O)(=O)N1CCN(c2ccccc2F)CC1 | i | i | i | i | i | nt
Cc1ccccc1-n1cnc2c(sc3nc(N4CCOCC4)c4c(c32)CCCC4)c1=O | 66 | i | i | i | i | i
COCc1cc(N2CCNC[C@@H]2C)ccc1N1CCN(Cc2ccccc2)[C@H](C)C1 | nt | i | nt | i | nt | nt
O=C(CSc1nc2nc(-c3cccs3)cc(C(F)(F)F)c2c(=O)[nH]1)Nc1c(F)c(F)c(F)c(F)c1F | 50 | i | i | i | i | i
CCCSc1cc(NCCOC(C)=O)c([N+](=O)[O-])c2nonc12 | i | i | i | i | i | nt
COc1ccc(C2NC(=S)N(Cc3ccc(Cl)cc3)C(C)=C2C(C)=O)cc1 (stereo not drawn) | nt | i | nt | i | nt | nt
C[C@@]12C(=O)Nc3cc(F)ccc3C(=O)N1[C@H]1c3cc(Br)ccc3OC[C@@H]1[C@@H]2c1ccccc1 | 80 | i | i | i | i | i
COc1ccc2[nH]c3c(c2c1)CCN1C(=O)C(CC(=O)NCCN2CCOCC2)C[C@H](C(=O)N2CCOCC2)[C@@]31CCC1CCCC1 (stereo partly drawn) | i | i | i | i | i | nt
C#CCN(C[C@H]1[C@H](OC(=O)NCc2ccccc2F)[C@H](OC(=O)NCc2ccccc2F)C[C@H]2C(=O)N(c3ccccc3)C(=O)[C@@H]12)S(=O)(=O)c1ccc(C)cc1 | 54.1 | i | nt | i | nt | i
N#C/C(=C\c1ccc(OCc2ccc(Cl)cc2)cc1)C(=O)Nc1cccc(C(=O)O)c1 | 53 | i | i | i | i | i
O=[N+]([O-])c1c(NCCCO)cc(Sc2nc3ccccc3s2)c2nonc12 | 77 | nt | i | nt | i | 75
CC(C)(C)c1ccc(OCCC(=O)OCC(=O)NC2CCCCC2)cc1 | 56.6 | i | i | i | i | 54.8
O=C(Nc1ccc(S(=O)(=O)N2CCCC2)cc1)N1c2ccccc2Sc2ccccc21 | 76.3 | i | i | i | i | i
Cc1nc2ccc([N+](=O)[O-])cc2c(=O)n1Cc1ccc(Br)cc1 | 93 | i | i | i | i | 63
CCOc1ccc(-n2c(SCC(=O)NN=Cc3ccc(C(=O)O)cc3)nnc2-c2cccnc2)cc1 | nt | i | nt | i | nt | nt
C#CCN(C[C@H]1[C@H](OC(=O)NCc2ccc(OC)c(OC)c2)[C@H](OC(=O)NCc2ccc(OC)c(OC)c2)C[C@H]2C(=O)N(c3ccccc3)C(=O)[C@@H]12)S(=O)(=O)c1ccc(C)cc1 | 71.1 | i | nt | i | nt | i
O=C(CCC(=O)NNC(=O)c1ccc([N+](=O)[O-])cc1)NCc1ccccc1 | i | i | i | i | i | nt
CC(C)(C)SCCNC(=O)/C=C/c1cccc([N+](=O)[O-])c1 | 72 | i | i | i | i | 62
Cc1ccc(CN2CCCCC(NC(=O)Cc3cccs3)C2=O)cc1 (stereo not drawn) | nt | i | nt | i | nt | nt
NC(=O)[C@H]1CC2(CC(c3cccc(NC(=O)CC(c4ccccc4)c4ccccc4)c3)=NO2)CN1C(=O)c1ccccc1C(=O)c1ccccc1 (stereo partly drawn) | 75.3 | i | i | i | i | i
Cc1c(C(=O)NCCSCc2ccc(Cl)cc2Cl)cccc1[N+](=O)[O-] | i | i | i | i | i | nt
Brc1ccccc1Cn1nnc(-c2ccc(N3CCOCC3)cc2)n1 | nt | i | nt | i | nt | nt
Cc1nc2ccc([N+](=O)[O-])cc2c(=O)n1Cc1ccccc1Br | 71 | i | i | i | i | i
O=C(Cc1ccc(F)cc1)Nc1nc(-c2ccc(F)c(F)c2)cs1 | 50.6 | i | i | i | i | i
CC(C)C[C@H]1COc2cccc(NCCO)c2S(=O)(=O)N1 | nt | i | nt | i | nt | nt
SMILES | FAS TE block | GC-B act | APOBEC3A inh | NPR1 activator | A3G deaminase | FAS-TE inh conf
COC(=O)[C@]1(Cc2ccccc2)N[C@H](c2ccc(-c3cccc(Cl)c3)cc2)[C@@H]2C(=O)N(C)C(=O)[C@@H]21 | 91 | i | i | i | i | i
COC(=O)[C@@]12CCCCN1[C@H](c1ccc(-c3ccc4c(c3)OCO4)cc1)[C@H]1C(=O)N(C)C(=O)[C@H]12 | 79 | i | i | i | i | i
COc1ccc(S(=O)(=O)N(C(=O)c2ccncc2)c2ccc3oc4c(c3c2)CCCC4)cc1 | 60 | i | i | i | i | i
COC(=O)[C@]1(CNC(=O)C(C)(C)C)CC(=O)N(C)[C@@H]1c1ccccc1 | nt | i | nt | i | nt | nt
CC(C)(C)OC(=O)N1CCC(c2cc(=O)n3[nH]cc(C(=O)Nc4ccc(F)c(Cl)c4)c3n2)CC1 | 77 | i | i | i | i | 64
CN(C)c1cccc(/C=C2\CC3(OC(=O)c4ccco4)CCCN2C3)c1 (stereo not drawn) | nt | i | nt | i | nt | nt
COc1ccc(C2=NN(C(=O)CSc3ncccn3)C(c3ccc(OC)cc3)C2)cc1 (stereo not drawn) | i | i | i | i | i | nt
CCOC(=O)[C@@]12CCCC3=C1N(CCC3)C(=O)[C@H]2CC(=O)NCc1cccs1 | nt | i | nt | i | nt | nt
CCN(C(=O)COC(=O)c1cc([N+](=O)[O-])ccc1N1CCOCC1)c1ccccc1 | 77.9 | i | i | i | i | 70.6
CC(C)Oc1cccc(-c2csc(N3CCC(C(N)=O)CC3)n2)c1 | nt | i | nt | i | nt | nt
O=C(NCc1ccccc1)[C@H]1CCCN1C(=O)[C@H]1CCCN1C(=O)c1ccc(F)cc1F | nt | i | nt | i | nt | nt
CC[C@@]1(c2ccccc2)C(=O)N(C(=O)OC)N1C(=O)OC | i | i | i | i | i | nt
O=C1OCCN1C(=O)[C@H]1[C@H](c2ccc([N+](=O)[O-])cc2)C(c2ccc(F)cc2)=NN1c1ccc(Br)cc1 | 95.1 | i | i | i | i | i
Cc1ccc(Cn2c(C)nc3ccc([N+](=O)[O-])cc3c2=O)cc1 | 75 | i | i | i | i | 59
NC(=O)[C@@H]1CC2(CC(c3cccc(NC(=O)CC(c4ccccc4)c4ccccc4)c3)=NO2)CN1C(=O)COc1ccc(Cl)cc1 (stereo partly drawn) | 60 | i | i | i | i | i
COc1cccc2cc(C(=O)NCCC3=CCCCC3)c(=O)oc12 | 59 | i | i | i | i | i
COC(=O)[C@]12C=CCN1[C@@H](c1ccc(OC)c(OC)c1)c1c(c3ccccc3n1S(=O)(=O)c1ccc(C)cc1)C2 | nt | i | nt | i | nt | nt
CCCCOCCCNC(=O)C[C@H]1C(=O)N(Cc2ccc(OC)cc2)C2=CCCC[C@@]21C(=O)OCC | nt | i | nt | i | nt | nt
COc1ccc(C2CC(c3cccs3)=NN2C(=O)CSc2nc(=O)n3ccc(C)cc3n2)cc1 (stereo not drawn) | 56.6 | i | i | i | i | 56.8
Cc1ccc(C(=O)NCCSCc2ccc(Cl)cc2Cl)cc1[N+](=O)[O-] | 51 | i | i | i | i | i
C[C@@]12C(=O)N(c3cccc(F)c3)C(=O)N1[C@H](c1ccc(Cl)cc1)[C@@H]1C(=O)N(C3CCCCC3)C(=O)[C@@H]12 | i | i | i | i | i | nt
CCc1nnc(NC(=O)C2CC(=O)N(CCc3ccc(F)cc3)C2)s1 (stereo not drawn) | i | i | i | i | i | nt
COc1ccc([C@@H]2[C@@H]3C(=O)N(C(C)(C)C)C(=O)[C@@H]3[C@]3(Cc4ccc(Cl)cc4)C(=O)N(c4cccc(Br)c4)C(=O)N23)cc1 | 95 | i | i | i | i | i
COc1ccc2[nH]c3c(c2c1)CCN1C(=O)C(CC(=O)NC(C)(C)C)C[C@H](C(=O)N2CCOCC2)[C@@]31CCC1CCCC1 (stereo partly drawn) | 53.4 | i | i | i | i | 68.8
C#CCN(C[C@H]1[C@H](OC(=O)NCCCCCC)[C@H](OC(=O)NCCCCCC)C[C@@H](C(=O)OC)[C@H]1C(=O)OC)S(=O)(=O)c1ccc(C)cc1 | i | i | nt | i | nt | nt
COC(=O)[C@]1(C#N)CC(=O)N(C(C)C)[C@@H]1c1ccccc1 | nt | i | nt | i | nt | nt
